Several values for one entry are separate records, joined by “and”; a condition that tells them apart may be missing. Equal entries are not always repeated.
Legend:
Test in all cases: growth inhibition (% activity, log2 RLU normalised to DMSO / staurosporine); higher = more growth inhibition
Conditions in all cases: 33 µM
DIPGX29 = tested on: DIPGX29 (H3.3 K27M diffuse intrinsic pontine glioma line)
Summary of the method: (§1)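 For each approved drug, the growth-inhibition value is the replicate median of per-plate normalised CellTiter-Glo data. Luminescence was log2-transformed and expressed as % activity between solvent and positive control wells. Drugs were applied in triplicate at a single final concentration of about 33 μM for 7 days at 37 °C, 5% CO2 to pHGG cell lines and H9-derived neural stem cells.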

DIPGX37 = tested on: DIPGX37 (H3.3 K27M diffuse intrinsic pontine glioma line)
Summary of the method: as §1

DIPGX7 = tested on: DIPGX7 (H3.3 K27M diffuse intrinsic pontine glioma line)
Summary of the method: as §1

DIPGX9 = tested on: DIPGX9 (diffuse intrinsic pontine glioma line)
Summary of the method: as §1

HGGX39 = tested on: HGGX39 (paediatric high-grade glioma line)
Summary of the method: as §1

HGGX6 = tested on: HGGX6 (H3.3 G34R paediatric high-grade glioma line)
Summary of the method: as §1

HNSC = tested on: HNSC
Summary of the method: as §1

SUDIPGIV = tested on: SUDIPGIV (diffuse intrinsic pontine glioma line)
Summary of the method: as §1

SUDIPGVI = tested on: SUDIPGVI (diffuse intrinsic pontine glioma line)
Summary of the method: as §1

SUDIPGXIII = tested on: SUDIPGXIII (diffuse intrinsic pontine glioma line)
Summary of the method: as §1

SMILES | growth inhibition (DIPGX29) | growth inhibition (DIPGX37) | growth inhibition (DIPGX7) | growth inhibition (DIPGX9) | growth inhibition (HGGX39) | growth inhibition (HGGX6) | growth inhibition (HNSC) | growth inhibition (SUDIPGIV) | growth inhibition (SUDIPGVI) | growth inhibition (SUDIPGXIII)
C[C@H]1NC(=O)NC1=O | -0.365% | 0.903% | -1.69% | -0.744% | -0.268% | 0.316% | -0.248% | -0.465% | 1.41% | 0.834%
COc1cc(Cc2cnc(N)nc2N)cc(OC)c1OC | 1.94% | 3.36% | 1.59% | 1.97% | 3.59% | 2.4% | 0.59% | 2.24% | 2.5% | -1.4%
C[C@@H](O)[C@H]1C(=O)N2C(C(=O)O)=C(S[C@@H]3CN[C@H](CNS(N)(=O)=O)C3)[C@H](C)[C@H]12 | 0.9% | -1.74% | 3.79% | -0.371% | -0.0496% | -2.09% | 28.8% | -1.38% | -5.58% | -1.69%
Cc1ccccc1C(OCCN(C)C)c1ccccc1 (stereo not given) | -0.515% | 0.826% | -0.00592% | 1.44% | 2.28% | 1.66% | -1.91% | 0.0322% | 0.905% | 1.58%
CCCN(CCC)CCc1cccc2c1CC(=O)N2 | -1.21% | -2.23% | 1.15% | 0.189% | 2.83% | -2.51% | 0.584% | 0.852% | 2.13% | -0.826%
CCCCOc1cc(C(=O)OCCN(CC)CC)ccc1N | 0.216% | -0.547% | 1.69% | 0.918% | 14.2% | 9.49% | -2.2% | 4.07% | -0.0266% | 2.42%
CC1(C)S[C@@H]2[C@H](NC(=O)[C@H](NC(=O)N3CCNC3=O)c3ccccc3)C(=O)N2[C@H]1C(=O)O | -0.235% | 0.459% | -0.00643% | 0.298% | 1.59% | -0.0472% | -1.56% | -0.88% | -1.06% | -0.815%
CN1CCC(=C2c3ccccc3CC(=O)c3sccc32)CC1 | -0.432% | 0.985% | -0.625% | 0.0911% | 0.272% | 2.44% | 1.53% | -1.24% | 0.438% | 0.861%
COc1c(C)c2c(c(O)c1C/C=C(\C)CCC(=O)OCCN1CCOCC1)C(=O)OC2 | 17.5% | 14.5% | 10.6% | 15.1% | 17.2% | 15.1% | 65.5% | 8.44% | 8.42% | 7.66%
CS(=O)(=O)Nc1ccc([N+](=O)[O-])cc1Oc1ccccc1 | 0.913% | 1.17% | 0.12% | 0.568% | 2.03% | -1.72% | 27.3% | -3.67% | -1.3% | -2.23%
Nc1ccn([C@@H]2O[C@H](CO)[C@@H](O)C2(F)F)c(=O)n1 | 16.7% and 17.4% | 13.6% and 13% | 16.9% and 16.6% | 20.2% | 20.4% and 20% | 13.5% and 14.1% | 52.4% and 59.5% | 41.6% and 46% | 4.24% and 4.14% | 9.89% and 11.3%
CC(COc1ccccc1)N(CCCl)Cc1ccccc1 (stereo not given) | -2.73% | -0.547% | 0.876% | -1.7% | -4.31% | -3.53% | 41.4% | -2.44% | -7.02% | 1.89%
N[C@H](C(=O)O)[C@H](O)c1ccc(O)c(O)c1 | -1.91% | -2.48% | -1.18% | -0.989% | -1.97% | -1.74% | -3.73% | -1.1% | -1.43% | -4.54%
COCCOC(=O)C1=C(C)NC(C)=C(C(=O)OC/C=C/c2ccccc2)C1c1cccc([N+](=O)[O-])c1 (stereo not given) | 2.85% | 2.42% | 5.44% | 5.34% | 5.91% | 4.61% | 5.17% | 6.24% | 3.03% | 0.864%
NS(=O)(=O)c1cc(Cl)c(Cl)c(S(N)(=O)=O)c1 | -2.92% | -0.619% | 1.34% | -2.39% | -1.33% | -5.6% | 21.2% | -2.27% | -8.85% | 2.33%
COc1ccccc1OCC(O)CN1CCN(CC(=O)Nc2c(C)cccc2C)CC1 (stereo not given) | -3.85% and 2.95% | -0.299% and 2.63% | -1.1% and 4.84% | -2.23% and 2.88% | -2.5% and 3.07% | -1.8% and 1.36% | -2.11% and 14% | -2.68% and 2.7% | -1.9% and -0.296% | -2.34% and -1.26%
CC(=O)NS(=O)(=O)c1ccc(N)cc1 | 0.584% | 1.84% | 0.329% | 0.364% | 1.9% | 2.46% | -1.34% | -0.27% | 0.507% | 0.27%
CCC(=O)O[C@@H](O[P@](=O)(CCCCc1ccccc1)CC(=O)N1C[C@H](C2CCCCC2)C[C@H]1C(=O)O)C(C)C | 1.88% | 3.74% | 2.4% | 1.15% | 2.87% | 2.08% | 2.72% | 1.26% | 3.21% | -1.04%
CCN(CC)C(=O)C1(c2ccccc2)CC1CN (stereo not given) | 0.721% | 0.301% | 0.852% | 0.846% | 0.86% | 2.42% | 1.54% | 1.15% | 2.57% | 0.599%
C[C@H]1C[C@@H]2[C@H]([C@@H](O)C[C@@]3(C)[C@H]2CC[C@]3(O)C(=O)CO)[C@@]2(C)C=CC(=O)C=C12 | -0.195% | 0.838% | -1.93% | 2.66% | -0.0158% | -2.28% | -1.14% | 5.2% | -0.182% | 1.59%
Cc1ccc(N(CC2=NCCN2)c2cccc(O)c2)cc1 | -5.09% | -4.29% | -2.56% | -2.27% | -2.42% | -3.2% | 1.6% | -4.67% | -4.28% | -1.14%
OC(CCN1CCCC1)(c1ccccc1)C1CCCCC1 (stereo not given) | -1.59% | 0.342% | -1.45% | -1.38% | -2.22% | -0.386% | -0.926% | -0.217% | -0.619% | -1.02%
